The source of these data is PubChem BioAssay.

The structures appear in SMILES notation.

The subject of test [1] is Human papillomavirus type 1a protein E7 (residues 44-93). As to the kind of experiment: HPV1a E7 fragment binders on microarrays, primary screen, biochemical, small-molecule microarray, residues 44-93, 635 nm fluorescence (AID 1108).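 Also: E7 fragment applied at 1 µg/mL in TBST for 1 h at 4 C; score combines spot fluorescence with its signal to noise ratio.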 As to conditions: small-molecule microarray binding, fluorescence 635 nm; higher = more signal.
Test [2] in a line: modulators of HCV replicon luciferase signal, primary screen, HCV replication inhibitor project, Huh7 cells, luciferase reporter (AID 1109).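 Also: huh7 hepatoma cells harbouring a luciferase neomycin HCV replicon reporter; luciferase luminescence as measure of HCV replicon replication; test concentration not given here.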 Conditions: 48 h, higher = more signal. (In general: Replicon systems follow genome replication, usually without infectious particles.)
Test [3] deals with Left-right determination factor 2 (Homo sapiens) (UniProt O00292). Description: LEFTY2 binders on small-molecule microarrays, primary screen, biochemical, small-molecule microarray, 635 nm fluorescence scan (AID 1110). As to conditions: LEFTY2 binding, higher = more signal.
In test [4] the target is Calmodulin-1 (Homo sapiens) (UniProt P0DP23). Description: CALM1 binders on microarrays, EGTA buffer, profiling panel, biochemical, small-molecule microarray, Cy5-labelled CALM1 (AID 1111).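 Also: labelled calmodulin applied in Tris saline Tween buffer holding calcium plus EGTA and DTT.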 Conditions: Cy5-CALM1 binding fluorescence, higher = more signal.
The target is the same in test [5]. As to the kind of experiment: calcium-bound CALM1 binders on microarrays, profiling panel, artefact control for SMM control-protein annotation, biochemical, small-molecule microarray, Cy5-labelled CALM1, plus calcium (AID 1112).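 Also: score merges spot fluorescence with signal to noise from triplicate slides.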 As to conditions: Cy5-CALM1 binding fluorescence, higher = more signal.
Test [6] is described as follows: small-molecule microarray binders of probe aWnt5a, primary screen, biochemical, biotinylated probe, 635/667 nm fluorescence (AID 1113).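 Also: score merges 667 nm fluorescence intensity with signal-to-noise per printed feature.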 As to conditions: higher = more signal.
The nature of test [7]: small-molecule microarray binders of probe aShh, primary screen, biochemical, biotinylated probe, 635/667 nm fluorescence (AID 1114).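 Also: probe is biotin-labelled aShh protein from a stem cell growth factor screen; measures binding of labelled protein to compounds printed on the slide; score merges feature fluorescence at 667 nm with signal-to-noise.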 As to conditions: higher = more signal.
Test [8] in a line: small-molecule microarray binders of probe aNog, primary screen, biochemical, biotinylated probe, 635/667 nm fluorescence (AID 1115).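 Also: probe is biotinylated aNog protein used at 0.15 µg/mL for 1 h at 4 C; z-score combines 667 nm fluorescence of each spot with its signal to noise.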 As to conditions: higher = more signal.
The target of test [9] is Torsin-1A-interacting protein 1 (Homo sapiens) (UniProt Q5JTV8). Description: LAP1 binders from COS7 cell lysate, primary screen, small-molecule microarray, 635/667 nm fluorescence (AID 1116). As to conditions: COS7-hLAP1 lysate binding, 635 nm fluorescence, higher = more signal.
The target of test [10] is Alpha-bungarotoxin (Bungarus multicinctus) (UniProt P60615). Description: alpha-bungarotoxin binders on microarray, profiling panel, artefact control for SMM control protein annotation, biochemical, small-molecule microarray, Alexa647 label, 635/667 nm fluorescence (AID 1117). As to conditions: alpha-BTX-A647 binding fluorescence, higher = more signal.
Sequence of Alpha-bungarotoxin (Bungarus multicinctus) (P60615 whole entry, looked up): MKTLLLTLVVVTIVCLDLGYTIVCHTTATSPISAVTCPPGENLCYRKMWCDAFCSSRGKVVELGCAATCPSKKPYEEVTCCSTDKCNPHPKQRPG

Sequence of Left-right determination factor 2 (Homo sapiens) (O00292 whole entry, looked up): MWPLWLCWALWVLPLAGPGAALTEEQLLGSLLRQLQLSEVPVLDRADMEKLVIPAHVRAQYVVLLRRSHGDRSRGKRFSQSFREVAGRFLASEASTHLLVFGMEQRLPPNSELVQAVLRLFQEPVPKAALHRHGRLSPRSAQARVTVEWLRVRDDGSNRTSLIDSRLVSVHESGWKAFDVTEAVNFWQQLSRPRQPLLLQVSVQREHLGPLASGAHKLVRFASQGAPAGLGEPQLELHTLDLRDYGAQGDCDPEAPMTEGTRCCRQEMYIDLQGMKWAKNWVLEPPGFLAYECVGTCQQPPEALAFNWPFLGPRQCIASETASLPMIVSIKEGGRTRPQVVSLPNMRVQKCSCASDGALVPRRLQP
Sequence of Torsin-1A-interacting protein 1 (Homo sapiens) (Q5JTV8 whole entry, looked up): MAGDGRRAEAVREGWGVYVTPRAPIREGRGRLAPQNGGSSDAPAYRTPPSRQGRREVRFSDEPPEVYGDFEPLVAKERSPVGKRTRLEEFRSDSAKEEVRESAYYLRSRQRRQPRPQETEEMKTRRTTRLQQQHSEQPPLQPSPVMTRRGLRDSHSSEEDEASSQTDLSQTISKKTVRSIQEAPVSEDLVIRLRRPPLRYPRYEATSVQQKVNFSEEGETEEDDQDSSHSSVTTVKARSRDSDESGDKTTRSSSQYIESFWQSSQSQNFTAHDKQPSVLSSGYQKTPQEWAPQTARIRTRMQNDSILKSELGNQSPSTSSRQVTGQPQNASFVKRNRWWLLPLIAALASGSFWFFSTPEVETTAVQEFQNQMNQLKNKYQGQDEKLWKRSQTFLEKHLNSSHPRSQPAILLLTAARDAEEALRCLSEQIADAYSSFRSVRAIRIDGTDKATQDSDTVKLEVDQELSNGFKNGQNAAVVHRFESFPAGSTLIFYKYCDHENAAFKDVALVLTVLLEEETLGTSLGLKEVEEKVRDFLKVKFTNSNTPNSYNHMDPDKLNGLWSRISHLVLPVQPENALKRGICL

As to `CC(C)C(O)C1C=CC2C(=O)NC(=O)C2N1Nc1ccc(Cl)cc1Cl` (stereo not given), the composite z-score is -0.898 in test [1]; -0.226 in test [3]; 1.5 in test [4]; 1.23 in test [5]; -0.0944 in test [6]; -0.296 in [7]. In addition, the composite z-score in [8] was 0.0266; in [9], 1.91; in test [10], 0.712. In test [2], this compound registered a z-score of -0.88.
In the case of `CCOC(=O)C[C@H]1[C@H](OC(=O)c2ccc(C(=O)c3ccccc3)cc2)[C@@H](NC(=O)c2ccccc2)c2cc(OCCCO)ccc2N1C(=O)Cc1ccc(OC)cc1`, the composite z-score in test [1] was 0.525; in test [3], 0.366; in [4] it was 0.0941; in test [5], -0.222; in test [6], -0.107; in [7] it was -0.195. Also, the composite z-score in test [8] is -0.205; in test [9], 0.738; in [10] it was 0.178. In test [2], this compound showed a z-score of -0.283.
Consider `CCCC[C@@H]1C[C@H]1[C@@H](NC(=O)c1ccco1)c1ccccc1C(F)(F)F`, for which the composite z-score in test [1] is 0.209; in test [3], -0.23; in test [4], 1.75; in test [5], 1.2; in [6] it was 0.948; in test [7], 2.6. Moreover, the composite z-score came to 2.94 in test [8], 0.58 in test [9] and 1.84 in [10]. The same compound registered a z-score in test [2] of -1.42.
Consider `COC(=O)[C@]1(CCC(=O)OC(C)(C)C)N=C(c2ccc(OCCCO)cc2)O[C@@H]1c1ccccc1CN=[N+]=[N-]`, for which the composite z-score in test [1] is -0.0058; in [3], -0.684; in [4], 0.884; in [5], 0.367; in [6], -0.0045; in test [7] it was 0.147. In addition, the composite z-score was 0.977 in test [8], 0.157 in [9] and 0.869 in test [10]. In test [2], the z-score was -3.32.
In the case of `CCCCCCc1nc(-c2ccc(OC)nc2)cc2c1[Si](C(C)C)(C(C)C)O[C@H]2c1ccccc1`, the composite z-score in [1] was -0.103; in test [3] it was 0.28; in test [4], -0.0918; in test [5], 0.176; in test [6] it was -0.176; in test [7], 0.108. Further, the composite z-score in test [8] was -0.234; in test [9], -0.476; in test [10], 0.0237. This compound also had a z-score in test [2] of -0.657.
Consider `CC(C)C[C@@H]1NC(=O)[C@@H]2C[C@H](C(=O)NCc3ccc(F)cc3)[C@H](c3cccc(OCCO)c3)N2C1=O`, for which the composite z-score in test [1] was 0.0179; in [3], 0.0533; in test [4] it was 0.217; in [5], 0.0115; in [6], -0.31; in test [7], 0.147. For the same compound, the composite z-score in test [8] is -0.0315; in test [9], 0.172; in test [10], -0.41. This compound registered a z-score in test [2] of -0.992.
Consider `COCCOC(=O)N1C(=O)[C@@]2(c3cc(C#CCC(C(=O)OC)C(=O)OC)ccc31)[C@H](c1ccccc1OCCO)N1[C@H](c3ccccc3)[C@H](c3ccccc3)OC(=O)[C@H]1[C@@H]2C(=O)N1CCN(c2ncccn2)CC1`, for which the composite z-score in test [1] was 1.37; in test [3] it was 0.755; in [4] it was 1.92; in test [5], 1.18; in test [6], 0.102; in [7], 0.166. Besides, the composite z-score in test [8] was 0.277; in [9] it was 2.01; in [10], 0.771. The compound further returned a z-score in test [2] of -1.99.
With `C=CCC(OC(C)=O)[C@@H]1[C@@H](N(Cc2ccc(-c3ccccc3)cc2)C(=O)c2ccc(-c3ccccc3)cc2)c2cc(OCCCO)ccc2N1C(=O)Cc1ccc2ccccc2c1` (stereo not given in full), the composite z-score in [1] is 0.422; in [3] it was 0.0959; in test [4], 0.436; in test [5], 0.704; in [6] it was -0.0566; in [7], -0.345. Further, the composite z-score in [8] was 0.221; in test [9], 0.359; in test [10], 0.0054. In test [2], this compound registered a z-score of -0.4.
Take `COc1cc2c(cc1O)C(c1cccs1)N(C)CC2` (stereo not given): the composite z-score in test [1] was -1.61; in test [3], -0.496; in [4], -0.705; in test [5] it was 0.423; in test [6], -0.126; in test [7], -0.2. The composite z-score in test [8] was -0.215; in test [9], -0.205; in [10], -0.759. The compound also yielded a z-score in test [2] of 0.159.
Regarding `Cc1ccccc1C(O)C1C=CC2C(=O)N(c3ccccc3)C(=O)C2N1Nc1ccc(C(C)C)cc1` (stereo not given), the composite z-score in test [1] is 0.944; in test [3], 0.262; in test [4], 1.22; in [5] it was 0.618; in test [6] it was -0.0721; in test [7] it was 0.14. The values for the composite z-score in test [8], in test [9] and in [10] were 0.209, 0.0331 and 1.16, respectively. This compound also returned a z-score in test [2] of 1.11.
Take `CCOC(=O)C[C@H]1[C@H](OC(=O)c2ccc(C(=O)c3ccccc3)cc2)[C@@H](NC(=O)c2ccccc2)c2cc(OCCCO)ccc2N1C(=O)c1ccc2ccccc2n1`: the composite z-score in test [1] is 1.31; in test [3] it was 0.495; in test [4] it was 1.61; in test [5] it was 0.506; in test [6], -0.0614; in [7], -0.138. The composite z-score in test [8] was -0.308; in [9] it was 0.239; in [10], 0.635. In test [2], the z-score was -1.16.
With `CC(=O)n1cc(C(O)C2C=CC3C(=O)N(c4ccccc4)C(=O)C3N2Nc2ccc([N+](=O)[O-])cc2)c2ccccc21` (stereo not given), the composite z-score in test [1] was 0.275; in test [3], -0.712; in test [4], 1.73; in test [5], 0.571; in [6], -0.0459; in test [7] it was -0.0243. For the same compound, the composite z-score in [8] was determined as 0.576; in [9], 1.87; in test [10], 1.7. Further, in test [2], the z-score is -0.0176.
With `CC(C)C(O)C1C=CC2C(=O)N(c3ccccc3)C(=O)C2N1Nc1ccc([N+](=O)[O-])cc1` (stereo not given), the composite z-score in test [1] is 1.2; in test [3] it was -0.217; in test [4], 0.594; in test [5], 0.308; in [6], 0.261; in test [7], 0.0358. In addition, the composite z-score in [8] was determined as 0.202; in test [9] it was 1.34; in [10] it was 0.801. The same compound yielded a z-score in test [2] of 0.285.
Take `COc1cc2c(cc1O)C(C1CC1)N(Cc1sc3ccccc3c1Cl)CC2` (stereo not given): the composite z-score in test [1] is 1.39; in test [3] it was -0.423; in test [4] it was 0.131; in [5] it was 0.469; in test [6], -0.0977; in test [7], 0.0062. Besides, the composite z-score in [8] turned out to be 0.173; in test [9], 1.26; in [10], 0.281. Moreover, the z-score in [2] was -2.87.
As for `CC(C)=CCN[C@H](CO)c1ccccc1`, the composite z-score is 0.318 in test [1]; 0.422 in [3]; -0.644 in [4]; -0.881 in test [5]; -0.13 in test [6]; 0.0048 in test [7]. The composite z-score in test [8] was -0.278; in test [9], 0.157; in test [10], 0.189. The z-score in test [2] was -1.76.
`CN(C)C(=O)[C@@]1(CCS(=O)(=O)c2ccccc2)COC(c2ccc(OCCCO)cc2)=N1`: the composite z-score in test [1] was 1.31; in test [3] it was 0.149; in [4] it was 0.614; in test [5], -0.429; in test [6], -0.154; in [7], 0.414. Further, the composite z-score in test [8] is -0.288; in [9], 2.75; in test [10], 0.301. This compound also registered a z-score in test [2] of -2.25.
Take `COC(=O)[C@@]1(Cc2ccccc2)[C@H]2c3cc(C(=O)N(C)C)n(Cc4ccsc4Br)c3C[C@H]2CN1C(=O)c1ccccc1`: the composite z-score is 1.41 in [1]; -0.329 in test [3]; 1.79 in [4]; 0.463 in test [5]; 0.107 in test [6]; 0.342 in test [7]. Further, the composite z-score in test [8] came to 1.2; in test [9] it was 0.905; in test [10], 0.626. In test [2], this compound showed a z-score of -3.07.
